Experimental data from PubChem BioAssay (NCI).
About 79,000 compounds went through this panel and 15% of them were active in at least one assay; those are over-represented in the sample as a whole. Rule as the data show it: active = growth inhibition above about 70%; inactive = the rest.

What was measured:
[1] = NCI Yeast Anticancer Drug Screen. Data for the rad50 strain (AID 155);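 also: 0% = growth of vehicle-only cultures of the same strain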; conditions: S. cerevisiae rad50 strain growth inhibition; at 50.0 µM; hits give high values
Procedure, shortened: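 Relative growth inhibition (compound vs vehicle) was measured in yeast with a defined repair-gene alteration.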

[2] = NCI Yeast Anticancer Drug Screen. Data for the mec2-1 strain (AID 157); conditions: S. cerevisiae mec2-1 strain, at 50.0 µM, hits give high values
Procedure, shortened: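 Yeast mec2-1 mutant treated with compound. Readout: growth inhibition vs vehicle controls.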

[3] = NCI Yeast Anticancer Drug Screen. Data for the sgs1 mgt1 strain (AID 161);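 also: 0% = growth of cultures given vehicle only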; conditions: S. cerevisiae sgs1 mgt1 strain, at 50.0 µM, hits give high values
Procedure, shortened: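 Genetically altered yeast, compound exposure, growth inhibition relative to vehicle.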

[4] = NCI Yeast Anticancer Drug Screen. Data for the cln2 rad14 strain (AID 165);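 also: 0% = growth equal to vehicle treated cultures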; conditions: S. cerevisiae cln2 rad14 strain, at 50.0 µM, hits give high values
Procedure, shortened: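 cln2 rad14 yeast strain; compound exposure; growth inhibition read vs vehicle controls.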

[5] = NCI Yeast Anticancer Drug Screen. Data for the bub3 strain (AID 167); conditions: S. cerevisiae bub3 mutant strain, at 50.0 µM, hits give high values
Procedure, shortened: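 Screening used yeast with an engineered genetic alteration affecting cell cycle control. Compound-exposed cultures were compared with vehicle cultures, and reduced growth was taken as inhibition.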

[6] = NCI Yeast Anticancer Drug Screen. Data for the mlh1 rad18 strain (AID 175); conditions: S. cerevisiae mlh1 rad18 strain growth inhibition; at 50.0 µM; hits give high values
Procedure, shortened: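 Yeast w/ defined DNA-repair lesions; compound exposure; growth vs vehicle controls → % inhibition.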

Measured: growth inhibition

CC1OCC2OC(C)OC(C(C3C(=O)CC(C)(C)CC3=O)C3C(=O)CC(C)(C)CC3=O)C2O1 (stereo unspecified)
inactive: [1] 17.4% | [2] 6.3% | [3] 19.2% | [4] -8.3% | [5] 26.2% | [6] 22.8%

CN1C(=O)C(O)C[C@@H]1c1ccc(F)cc1 (stereo partly specified)
inactive: [1] -5% | [2] 6.8% | [3] 12.7% | [4] 16.6% | [5] -0.25% | [6] -30.4%

O=c1c2cc(S(=O)(=O)Nc3ccc(Cl)cc3Cl)ccc2ncn1NS(=O)(=O)c1cccc2ccccc12
inactive: [1] 10.9% | [2] -5.4% | [3] 28.6% | [4] 18.8% | [5] 8.85% | [6] 14.9%

O=C1N2CCCSC2=NC1(c1ccccc1)c1ccccc1
inactive: [1] -7.15% | [2] 0.7% | [3] 1.75% | [4] 11.2% | [5] 13.2% | [6] -0.05%

O=C1CCN2CCC(=O)c3c(Cl)ccc1c32
inactive: [1] 8.05% | [2] 13.3% | [3] 8.5% | [4] 13.8% | [5] 14.1% | [6] 16.9%

CCOC(=O)Cn1c(=O)[nH]c(=O)c2[nH]cnc21
inactive: [1] 9.85% | [2] -5.35% | [3] -1.3% | [4] 9.35% | [5] 13.3% | [6] 23.8%

c1ccc2c(c1)OP1(=NP3(=NP4(=NP5(=N1)Oc1ccccc1-c1ccccc1O5)Oc1ccccc1-c1ccccc1O4)Oc1ccccc1-c1ccccc1O3)Oc1ccccc1-2
inactive: [1] 7.8% | [2] 6.3% | [3] -30.5% | [4] -4.1% | [5] -1.1% | [6] 17.2%

COc1ccc(C2=CC(=O)C(C)(C#N)CC2)cc1 (stereo unspecified)
inactive: [1] 3.9% | [2] 25.9% | [3] -4% | [4] 25.1% | [5] 34% | [6] 4.8%

Nc1nc(N)c(-c2ccccc2)c(C(=O)Nc2ccc(Cl)c(Cl)c2)n1
inactive: [1] -27.9% | [2] -34.4% | [3] 4.1% | [4] 5.6% | [5] -23.1% | [6] -16.4%

O=Nc1c(O)c(S(=O)(=O)O)cc2cc(S(=O)(=O)O)ccc12
inactive: [1] 24.9% | [2] -1.8% | [3] 51.1% | [4] 17.9% | [5] 37.6% | [6] 11.2%

CCCCCCCC(=O)NN
inactive: [1] -20.9% | [2] -27.6% | [3] -12.9% | [4] -4.7% | [5] -11.9% | [6] 10.3%

COc1ccc(/C=N/NC(=O)c2ccccc2NC(=O)c2ccccc2Cl)cc1
inactive: [1] 17.4% | [2] -25.1% | [3] 29.1% | [4] -13.7% | [5] 7.25% | [6] 24.7%

CC(NC(=O)C(N)CC(=O)O)NC(=O)N(C)C(C)(C)C (stereo unspecified)
inactive: [1] -8.5% | [2] 1.75% | [3] 2.1% | [4] 2.65% | [5] 25.4% | [6] -44.2%

CCCCN=C(C)CC(=O)CC(=O)c1ccccc1
inactive: [1] 30.3% | [2] 23.1% | [3] 44.4% | [4] -53.6% | [5] 22.4% | [6] 33.9%

N#CSCc1cc(Cl)c(CSC#N)c(Cl)c1Cl
inactive: [1] -6.95% | [2] 22.2% | [3] -3% | [4] 16.6% | [5] 13.2% | [6] 31.4%

C1=C2/CC[C@H](Sc3ccccc3)[C@H]2C2(CCCCC/1)OCCO2
inactive: [1] 13.8% | [2] -19% | [3] -6.45% | [4] -1.05% | [5] 13.2% | [6] -4.05%

COc1ccccc1NC(=S)N/N=C/c1ccccn1
inactive: [1] -16.6% | [2] 15.9% | [3] 24.4% | [4] 8.95% | [5] 17.7% | [6] 14%

CC(C)(C)OC(=O)N(CCCN)CCCCN(CCCN)C(=O)OC(C)(C)C
inactive: [1] 8.45% | [2] -9.5% | [3] 5.25% | [4] 12.8% | [5] -5.55% | [6] -62%

COc1cc2cc(OC)c3cc4c(cc3c2c(OC)c1OC)OCO4
inactive: [1] 12.2% | [2] 11.1% | [3] 19.2% | [4] 7.3% | [5] 6.6% | [6] 5.65%

CCOC(CN(C)C)OCC
inactive: [1] 8.6% | [2] 6.95% | [3] 4.1% | [4] -18.2% | [5] -5.8% | [6] 5.7%

FC(F)Cc1ccccc1
inactive: [1] 3.55% | [2] -0.75% | [3] 11.1% | [4] -7.15% | [5] -1.5% | [6] -6.6%
